Laboratory results taken from PubChem BioAssay (NCI).
About 83,000 compounds went through this panel and 20% of them were active in at least one assay; those are over-represented in the sample as a whole.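 How to read the values: 0–100, growth inhibition (40 = 60% inhibited); 0, no net growth; -100 to 0, cell death (-40 = 40% of starting cells died; -100 = all dead).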 Calls of active or inactive are those of the source. How the source made its calls: active means growth percent below 10; inactive means the rest.

Key:
Assay in all cases: NCI-60 one-dose screen, 48 h (100 = growth as untreated, 0 = no growth, -100 = all killed)
Details in all cases: 10 µM unless noted
[1] = tested on: BT-549 breast
[2] = tested on: MDA-MB-435 melanoma
[3] = tested on: SW-620 colon
[4] = tested on: MCF7 breast
[5] = tested on: HCT-116 colon
[6] = tested on: HCC-2998 colon
[7] = tested on: KM12 colon

Measured: growth

C=C(C)[C@@H]1C[C@H](O)Cc2cc(Cl)cc(Cl)c2N1
inactive: [1] 105% | [2] 105% | [3] 105% | [4] 103% | [5] 99.5% | [6] 105% | [7] 107%

CCCCCCC/C(=N\N=C(N)N)c1ccc(O)cc1
inactive: [1] 46.9% | [2] 41.6% | [3] 49% | [5] 18.3% | [7] 48.8%
active: [4] -21.8% | [6] -77%

COc1ccc(/C=C2\COc3ccc(O)c(O)c3C2=O)cc1OC
active: [2] -0.882% | [3] 4.03% | [5] -24.8%
inactive: [1] 29.4% | [4] 13% | [6] 46.1% | [7] 10.4%

Nc1ccc2c3c(cccc13)-c1ccccc1-2
inactive: [1] 71% | [2] 96.5% | [3] 102% | [4] 88.8% | [5] 92.2% | [6] 103% | [7] 87.8%

Cc1cc([N+](=O)[O-])c(C)cc1C(=O)O
inactive: [1] 92.5% | [2] 102% | [3] 108% | [4] 97.6% | [5] 102% | [6] 109% | [7] 102%

CCC1=C(c2ccc(OC)cc2)C(C)Oc2cc(OC(C)=O)ccc21 (stereo not drawn)
inactive: [1] 95.4% | [2] 40.7% | [3] 90.5% | [4] 82.4% | [5] 74.5% | [6] 107% | [7] 77.7%

CN(C)c1nc(N)nc(Cn2c(-c3nonc3N)nc3ccccc32)n1
active: [2] 7.85%
inactive: [1] 91.8% | [3] 52.4% | [4] 66.5% | [5] 71.5% | [6] 82.7% | [7] 55.4%

O=C1Nc2ccccc2C12Nc1cc(Cl)ccc1S2 (stereo not drawn)
inactive: [1] 76.2% | [2] 95.4% | [3] 120% | [4] 59.7% | [5] 84.5% | [6] 110% | [7] 80.4%

Cc1cc(CC(=O)O)n(C)c1C(=O)c1ccc(Cl)cc1
inactive: [1] 101% | [2] 106% | [3] 103% | [4] 120% | [5] 102% | [6] 108% | [7] 105%

Cc1nnc(Nc2ccc(NC(=O)Nc3ccc(Cl)cc3)cc2)c2ccccc12
inactive: [1] 11.4% | [3] 20.3% | [4] 24.9% | [6] 40.5% | [7] 14.1%
active: [2] -40% | [5] 7.67%

CCOc1nc(-c2ccccc2)cc2c(O)c(-c3nnco3)[nH]c(=O)c12
inactive: [1] 41.6% | [2] 63.8% | [3] 32.2% | [4] 23.3% | [5] 39.7% | [6] 61.5% | [7] 48.9%

COC(=O)[C@]12CC[C@@H](C)[C@H](C)[C@@H]1C1=CC[C@@H]3[C@@]4(C)C=C(O)C(=O)[C@@]5(C)COC(=C54)C[C@@]3(C)[C@]1(C)CC2
active: [1] -66.6% | [2] -60.9% | [3] -65.6% | [4] -70.5% | [5] -86.4% | [6] -83.3% | [7] -74.2%

O=C(Nc1cccc2ccccc12)c1cc2c(cc1Br)OCO2
inactive: [1] 61% | [2] 111% | [3] 100% | [4] 79.9% | [5] 236% | [6] 97.3% | [7] 103%

O=C1N(C2CCCCC2)C(=O)N1C1CCCCC1
active: [7] 7.4%
inactive: [1] 33.6% | [2] 57.4% | [3] 48.5% | [4] 42.9% | [5] 44.2% | [6] 49.3%

Oc1[nH]c2ccc(Cl)cc2c1/C=c1/ccc2c(c1)N=C(c1ccc(C(F)(F)F)cc1)N=2
inactive: [1] 88.4% | [2] 42.7% | [3] 84.3% | [4] 27.6% | [5] 50.1% | [6] 61.5% | [7] 45.4%

COc1ccc(-c2noc(N)c2-c2cc(OC)c3c(c2)OCO3)cc1
active: [2] -59.3%
inactive: [1] 48% | [3] 17.5% | [4] 19.1% | [5] 20% | [6] 46% | [7] 23.9%

CC(=O)n1c2ccccc2c2ccccc21
inactive: [1] 119% | [2] 106% | [3] 106% | [4] 104% | [5] 102% | [6] 96.1% | [7] 114%

COc1ccc(/C=C2\NC(=S)NC2=O)cc1
inactive: [1] 105% | [2] 110% | [3] 105% | [4] 99.9% | [5] 99.4% | [6] 117% | [7] 101%

CCOC(=O)C1C(=O)OC2CCCCC21 (stereo not drawn)
inactive: [1] 97.5% | [2] 114% | [3] 110% | [4] 95.4% | [5] 101% | [6] 106% | [7] 109%

Cc1cc2cn3c4cccnc4[nH]c(=O)c3c2cc1C
inactive: [1] 73.2% | [6] 60% | [7] 13.1%
active: [2] -20.7% | [3] -29.5% | [4] -36.9% | [5] -85.3%

CCCCCCCC/C=C/CCCCCCCC1=NC(C)(C)CN1CC(C)O (stereo not drawn)
inactive: [1] 86.7% | [4] 17.1%
active: [2] 6% | [3] 6.69% | [5] -85% | [6] 0.965% | [7] 6.06%

CCc1[nH]nc(-c2ccc(OC)cc2)c1-c1ccccc1OCCN(CC)CC
inactive: [1] 87.7% | [2] 101% | [3] 104% | [4] 93.2% | [5] 83.9% | [6] 103% | [7] 106%

S=C(Nc1ccc(C2=NCCN2)cc1)Nc1ccc(C2=NCCN2)cc1
inactive: [1] 87.9% | [2] 102% | [3] 107% | [4] 103% | [5] 107% | [6] 104% | [7] 101%

COC(=O)[C@]1(CCSC)N[C@H](c2cn(-c3ccccc3)nc2C)[C@@H]2C(=O)N(c3ccccc3)C(=O)[C@@H]21
inactive: [1] 95.5% | [2] 106% | [3] 107% | [4] 98.5% | [5] 98.3% | [6] 95.2% | [7] 107%

CC(c1ccccn1)C(C)(O)C(C)c1ccccn1 (stereo not drawn)
inactive: [1] 108% | [2] 104% | [3] 112% | [4] 103% | [5] 108% | [6] 104% | [7] 105%

O=C1Cc2cc(CCN3CCN(CCOCCO)CC3)c(Cl)cc2N1Cc1ccc(-c2ccccc2-c2nn[nH]n2)cc1
inactive: [1] 87.3% | [2] 92.8% | [3] 95.9% | [4] 87.1% | [5] 87.8% | [6] 88.5% | [7] 85.2%

CN(C)c1ccc2c(c1)/C(=N/O)c1ccccc1-2
inactive: [1] 91.7% | [3] 50.3% | [4] 19.9% | [5] 39.4% | [6] 101% | [7] 35.2%
active: [2] -8.86%

Clc1ccc(-c2nc(-c3cccs3)no2)c(Cl)c1
inactive: [1] 83% | [2] 111% | [3] 88.1% | [4] 29.2% | [5] 94.6% | [6] 68% | [7] 99.3%

Cc1ccc2c(c1)O/C(=C\c1ccc([N+](=O)[O-])o1)C2=O
active: [2] -8.75% | [3] -56.5% | [4] 9.48% | [5] -47.7%
inactive: [1] 25.9% | [6] 64.3% | [7] 86%

COc1ccc(OC)c(/C=C/c2nc(=S)n(-c3ccc(Cl)cc3)[nH]2)c1
active: [2] -10.3%
inactive: [1] 67.2% | [3] 50.4% | [4] 32% | [5] 29.6% | [6] 45.6% | [7] 40.9%

COc1ccc(-c2cncn2-c2ccc(-c3nc4cc(OC)c(OC)c(OC)c4s3)cc2)cc1N
inactive: [1] 31.5% | [2] 47.6% | [3] 63.6% | [4] 39.9% | [5] 36.3% | [6] 80.5% | [7] 51.8%

CC1=NN(c2ccccc2Cl)C(=O)/C1=C\c1cn(S(=O)(=O)c2ccc(C)cc2)c2ccccc12
inactive: [1] 112% | [2] 105% | [3] 98.4% | [4] 113% | [5] 88.2% | [6] 88.5% | [7] 109%

CC(=O)c1cc(C(=O)c2ccc3c(c2)Sc2ccccc2N3)c2c(C)cc(C)cn12
inactive: [1] 28.5% | [3] 20.8% | [4] 15.1% | [6] 18% | [7] 11.1%
active: [2] -22.1% | [5] 3.76%

COC(=O)CCC1=C(CC(=O)OC)C(C)=N/C1=C\c1[nH]c(-c2ccc[nH]2)cc1OC
inactive: [1] 52.3% | [2] 17.3% | [3] 21.5% | [6] 33.7% | [7] 28.1%
active: [4] 3.83% | [5] 9.33%

COc1ccc2c(c1)[nH]c(=O)c1c3cc(OC)c(OC)cc3cn21
inactive: [1] 10.5% | [3] 31.7% | [4] 17.5% | [6] 25.8%
active: [2] -20.3% | [5] -18.8% | [7] -33%

COc1ccc(-c2c3c(nn2-c2ccc(N)cc2)CCc2cnoc2-3)cc1OC
inactive: [1] 81.4% | [2] 94.8% | [3] 97.6% | [4] 94.1% | [5] 84.4% | [6] 98.4% | [7] 82.1%

O=C(Nc1ccc(Cl)cc1)Nc1ccc(Nc2nncc3ccccc23)cc1
active: [4] 5.46%
inactive: [1] 15.7% | [2] 13.7% | [3] 27% | [5] 15.2% | [6] 30.7% | [7] 18.9%

CCc1ccc(CCN2C(=O)c3ccccc3C2=O)nc1
inactive: [1] 116% | [2] 98.9% | [3] 107% | [4] 89.5% | [5] 109% | [6] 112% | [7] 103%

C=C(C[C@](O)(C(=O)/C=C/c1ccc(Cl)cc1)C(=O)OC)c1ccccc1
inactive: [1] 79.5% | [2] 66.5% | [3] 30.3% | [5] 34.9% | [6] 41.9% | [7] 15.3%
active: [4] 5.85%

O=C(C(=O)N1CCOCC1)c1ccc(OC2OC(CO)C(O)C(O)C2O)cc1 (stereo not drawn)
inactive: [1] 108% | [2] 108% | [3] 105% | [4] 95.2% | [5] 105% | [6] 127% | [7] 112%

O=C(N1CCC(CN=c2cc3n(-c4ccc(Cl)cc4)c4ccccc4nc-3cc2Nc2ccc(Cl)cc2)CC1)N1CC1
active: [1] -82.5% | [2] -29.4% | [3] -83% | [4] -71.6% | [5] -70.9% | [6] -75.9% | [7] -63.7%

CC(=O)NC1(C(=O)O)CCCC1
inactive: [1] 118% | [2] 123% | [3] 103% | [4] 97.8% | [5] 112% | [6] 138% | [7] 119%

CCOc1cc(-c2ccc[nH]2)[nH]c1/C=C1\N=C(C)C(C(=O)OC)=C1C
active: [1] -43.3% | [2] -70.8% | [3] -72.9% | [4] -91.3% | [5] -60.2% | [6] -87% | [7] -85.3%

C=C(C[C@@](O)(C(=O)Oc1ccccc1)C(=O)C1CCCCC1)c1ccccc1
inactive: [1] 105% | [2] 102% | [3] 107% | [4] 100% | [5] 92.7% | [6] 105% | [7] 105%

Nc1ccc(C2=Nc3cccc4cccc(c34)S2)cc1
inactive: [1] 83.4% | [2] 98.3% | [3] 97.2% | [4] 45.2% | [5] 81.7% | [6] 61.4% | [7] 76.5%

Cc1ccccc1NC(=O)c1cc2ccccc2cc1O
inactive: [2] 28.6% | [3] 47.2% | [4] 80.5% | [5] 30.3% | [6] 81.5% | [7] 23.4%
active: [1] -0.275%

O=C1CC(=O)N(c2ccccc2)O1
inactive: [1] 101% | [2] 104% | [3] 101% | [4] 115% | [5] 101% | [6] 105% | [7] 109%

C[C@]12CC[C@@H]3c4ccc(O)c([N+](=O)[O-])c4CC[C@H]3[C@@H]1CC[C@@H]2NS(=O)(=O)c1ccc(C(F)(F)F)cc1
inactive: [1] 30.9% | [2] 17.3% | [3] 34.2% | [4] 11.8% | [5] 15.5% | [6] 53.8% | [7] 19.9%

CCN(CC)CCCNCCCNc1cc(OC)cc2cccnc12
inactive: [1] 100% | [2] 103% | [3] 38.7% | [5] 86.5% | [6] 83.7% | [7] 78.8%
active: [4] -46.8%
